Data on 17 compounds can be found in PubChem BioAssay.

Molecules are shown by their SMILES. Activity calls are given as the source filed them.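 How the source made its calls: active means mean duplicate potentiation above the buffer control mean plus 5 SD of buffer wells; inactive means the rest.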

This experiment deals with Potassium voltage-gated channel subfamily KQT member 2 (Rattus norvegicus) (UniProt O88943). The experiment in a line: KCNQ2 thallium flux enhancement – KCNQ2-CHO-K1 cells, selectivity assay for KCNQ1 potentiator project (AID 493009).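 Further: assay conditions were tuned for KCNQ1 rather than KCNQ2 modulators; signal is max minus min fluorescence divided by baseline after thallium stimulus.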 Conditions: FluxOR thallium flux fluorescence, at 10 µM; hits give high values, scaled: buffer 0, activator control 100.
Sequence of Potassium voltage-gated channel subfamily KQT member 2 (Rattus norvegicus) (O88943 whole entry, looked up): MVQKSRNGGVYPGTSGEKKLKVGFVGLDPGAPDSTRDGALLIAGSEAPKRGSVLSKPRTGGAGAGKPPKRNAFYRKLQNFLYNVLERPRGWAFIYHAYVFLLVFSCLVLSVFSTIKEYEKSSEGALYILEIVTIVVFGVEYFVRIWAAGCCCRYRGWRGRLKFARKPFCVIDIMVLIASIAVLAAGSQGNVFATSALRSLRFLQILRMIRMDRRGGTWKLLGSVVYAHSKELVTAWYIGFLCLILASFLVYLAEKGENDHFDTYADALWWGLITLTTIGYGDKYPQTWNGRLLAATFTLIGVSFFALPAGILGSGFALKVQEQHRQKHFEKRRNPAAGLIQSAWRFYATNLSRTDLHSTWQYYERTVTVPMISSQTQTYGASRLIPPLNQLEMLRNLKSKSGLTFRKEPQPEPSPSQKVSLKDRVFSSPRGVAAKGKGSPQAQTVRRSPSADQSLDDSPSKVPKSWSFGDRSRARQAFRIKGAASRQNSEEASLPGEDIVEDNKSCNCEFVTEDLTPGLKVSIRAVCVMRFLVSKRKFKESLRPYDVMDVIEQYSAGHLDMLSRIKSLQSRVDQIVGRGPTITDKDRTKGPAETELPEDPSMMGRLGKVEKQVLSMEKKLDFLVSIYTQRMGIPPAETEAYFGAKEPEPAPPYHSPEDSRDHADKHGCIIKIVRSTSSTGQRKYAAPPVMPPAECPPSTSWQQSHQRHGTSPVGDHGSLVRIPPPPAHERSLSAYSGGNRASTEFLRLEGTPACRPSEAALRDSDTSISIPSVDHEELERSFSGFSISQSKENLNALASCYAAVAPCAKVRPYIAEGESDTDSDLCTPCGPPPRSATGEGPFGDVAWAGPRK
On to `COc1ccc(-c2cc(C(=O)Nc3c(Cl)cc(Cl)cc3Cl)c3ccccc3n2)cc1OC`, for which the outcome was inactive.
The same measure, in the same setting: under `CCOC(=O)c1c(C)[nH]c(C(=O)Cn2nnc(-c3ccccc3Cl)n2)c1C` stands “inactive”.
Take `COC(=O)C1CCCN1C(=O)COc1ccc(Cl)cc1Br` (configuration not stated): the potentiation was 158% (active).
For `O=C1Nc2cc(C(=O)NCCCN3CCOCC3)ccc2S/C1=C/c1cccc(Cl)c1`, the result was inactive.
For `COC(=O)c1cn(NC(=O)Cc2ccc(Cl)c(Cl)c2)c(=O)c2ccccc12`, the potentiation is 252% (active).
As to `CCN(CC)c1ccc(/C=N/Nc2nc3ccccc3[nH]2)c(O)c1`, the outcome was inactive.
With `O=C(NC(=S)Nc1nc2ccccc2s1)c1cccs1`, the potentiation was 389% (active).
As for `CCOc1ccc(S(=O)(=O)N2CCCC(C(=O)NCCN3CCOCC3)C2)cc1Cl` (configuration not stated), the potentiation is 250% (active).
For the compound `Nc1c(C(=O)Nc2ccc(F)cc2)nnn1-c1cccc(C(F)(F)F)c1`, the outcome was inactive.
Consider `O=C(NC(=S)Nc1ccc(N2CCCCC2)cc1)c1ccco1`, for which the potentiation was 228% (active).
On to `CSC(=S)N/N=C(\C)c1ccccc1`, for which the potentiation was 283% (active).
For `CC(=O)/C=C1/C(=O)Nc2ccccc21`, the potentiation is 188% (active).
For the compound `Cc1nnc(SCC(=O)N(Cc2ccccc2)C(C)C)n1-c1ccccc1`, the outcome was inactive.
Still for that read-out and setting: under `COc1ccc(/C=N\NC(=S)SCN2C(=O)C3CCC(C)(C2=O)C3(C)C)cc1` (configuration not stated) stands “inactive”.
Turning to `CCCc1cc2c(-c3ccccc3)cc(=O)oc2cc1OCc1ccc(C(=O)O)o1`, the potentiation is 222% (active).
As to `Cc1cc2ccccn2c1C(=S)NC(=O)c1ccccc1`, the potentiation was 370% (active).
On the same count and under the same terms, under `Cc1ccccc1-n1c(C)cc(/C=N/NC(=O)c2ccncc2)c1C` stands 165% (active).
